The text below walks through data of PubChem BioAssay.

Assay [1] is described as follows: yeast TOR pathway RPL19A-GFP modulators, primary screen, cell-based, S. cerevisiae, multiplex flow cytometry (AID 1862; in the data active = percent of DMSO control GFP below about 86%;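 note: lower values mimic rapamycin by blocking the RPL19A rise seen in DMSO cells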). The following applies: S. cerevisiae RPL19A-GFP strain, flow cytometry fluorescence, 3 h; at 10 µM; stronger effect = lower value. (In general: In flow cytometry, cells or beads pass a laser one at a time.)
A short description of assay [2]: modulators of MEP2-GFP levels in yeast, primary screen, S. cerevisiae, multiplex flow cytometry (AID 1867;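 active = GFP response, as percent of the DMSO control, above the screen-wide mean plus 3 SD, about 139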;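 note: median GFP channel fluorescence of barcode-gated MEP2-GFP cells measured by flow cytometry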). To be noted: S. cerevisiae MEP2-GFP strain, 3 h, at 10 µM, stronger effect = higher value, 100% means same as DMSO wells.
A short description of assay [3]: modulators of CIT2-GFP expression in yeast, primary screen, S. cerevisiae, GFP fusion, multiplex flow cytometry (AID 1870;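 active = percent response above a set limit, the screen-wide mean plus 3 SD, cut at about 130% in these data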;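 note: barcoded CIT2-GFP strain pooled with four other GFP strains with rapamycin as positive control; median GFP fluorescence per well over plate mean of DMSO wells so 100% = DMSO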). The following applies: 3 h, at 10 µM, stronger effect = higher value.
A short description of assay [4]: modulators of LAP4-GFP expression in yeast, primary screen, S. cerevisiae, multiplex flow cytometry (AID 1873;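 active = GFP signal, as percent of the solvent control, above the screen mean plus 3 SD, about 149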). To be noted: 3 h, at 10 µM, stronger effect = higher value.
Assay [5] in a line: modulators of AGP1-GFP expression in yeast TOR pathway, primary screen, cell-based, multiplex flow cytometry, S. cerevisiae (AID 1887;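 active = GFP signal above the screen-wide mean plus 3 SD, that is over about 124.5% of the solvent control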;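 note: AGP1-GFP fusion strain of S. cerevisiae within a five-strain barcoded multiplex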). The following applies: 3 h, at 10 µM, stronger effect = higher value.
Assay [6] is described as follows: inhibitors of CD8+ T cell-vesicle binding, pilot screen, LFA-1/ICAM-1 modulator project, MLPCN validation set, flow cytometry (AID 2523;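 active = response below a set limit, under 55% cells CD8-positive and vesicle-bound, and CD8 cells' 90th-percentile brightness under 279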;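 for vesicle binding response: mean PE anti-B7-1 fluorescence of CD8+ cells relative to row control; 100% = QL9-loaded vesicles with DMSO vehicle in the same plate row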). The following applies: 2C mouse CD8+ T cells, at 7 µM, stronger effect = lower value; double positive events: measured here: CD8+/vesicle+ event percentage.
Assay [7] addresses Integrin beta-1 (Homo sapiens) + Integrin alpha-4 (Homo sapiens) (UniProt P13612+P05556). The assay can be described thus: inhibition of HUTS-21 binding to VLA-4, pilot screen, VLA-4 allosteric modulator project, U937 cells, HUTS-21 mAb, flow cytometry, validation set (AID 2674).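 Note: antibody binding induced by the VLA-4 ligand LDV present at three times its Kd; 0% = LDV ligand with antibody and no compound and 100% = antibody without LDV.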 To be noted: HUTS-21 LIBS mAb binding, at 6.7 µM, stronger effect = higher value, binding induced by LDV ligand.

The nature of assay [8]: superoxide lowering in aged yeast cells, pilot screen, validation compound set (AID 2706;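 active = superoxide response below 65% of plate, a cut near 3 SD across the whole screen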;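 note: yeast exposed to compound for one week at 30 degrees C before staining; 100% = mean of all compound wells on the same plate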). The following applies: S. cerevisiae aging, superoxide DHE fluorescence; at 10 µM; stronger effect = lower value.
Assay [9] has as its target Beta-adrenergic receptor kinase 1 (Homo sapiens) (UniProt P25098). The experiment in a line: GRK2 binders displacing RNA aptamer, biochemical, validation, human GRK2, bead flow cytometry (AID 488806;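 active = aptamer binding inhibition above 30%, about 3 SD of noise from non-fluorescent compounds; inactive = inhibition at or below 30%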). To be noted: bead-bound GRK2, FAM-aptamer displacement, at 10 µM, stronger effect = higher value.
Assay [10] addresses Beta-2 adrenergic receptor (Homo sapiens) (UniProt P07550). The assay can be described thus: beta2AR agonists driving receptor internalization, pilot screen, cell-based, FAP fluorogen, flow cytometry, validation set (AID 504459;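 active = percent response above 42, roughly 3 SD of non-fluorescent test compounds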;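 note: agonist-driven loss of surface beta2AR via internalization measured by FAP dye flow cytometry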). To be noted: Am2.2-beta2AR cells, FAP surface receptor flow cytometry; at 10 µM; stronger effect = higher value.
Assay [11] has as its target AP-2 complex subunit beta (Homo sapiens) (UniProt P63010). The experiment in a line: inhibitors of arrestin peptide binding to AP2, pilot screen, biochemical, validation set, GST-AP2 beads, flow cytometry (AID 504541;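 active = inhibition above 54%, about 3 SD of non-fluorescent compounds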;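 note: AP2 carries R879A mutation and is captured from E. coli lysate; bead-bound FITC arrestin peptide fluorescence measuring arrestin peptide binding to AP2; 0% = DMSO wells and 100% = excess unlabeled arrestin peptide control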). To be noted: FITC arrestin peptide, at 10 µM, stronger effect = higher value, AP2 beta2 appendage fragment, R879A mutant.
Assay [12] in a line: yeast V-ATPase proton transport modulators, S. cerevisiae, pHLuorin, HTS validation (AID 504600; in the data active = response above about 15%;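 note: plate controls were DMSO for no effect and reference compound for full effect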). The following applies: S. cerevisiae pHLuorin cytosolic pH, at 10 µM, stronger effect = higher value.
Assay [13] concerns anti-desmoglein-3 scFv antibody binding to human DSG3. The assay can be described thus: inhibitors of anti-DSG3 scFv binding to DSG3, pilot screen, biochemical, validation compound set, bead-based, flow cytometry (AID 588368;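 active = binding below the plate cutoff, the plate median minus 3 SD, with a reading above zero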;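 note: signal is the median channel fluorescence of bead-bound GFP antibody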). To be noted: Protein G beads, DSG3-Fc, scFv-GFP binding, at 10 µM, stronger effect = lower value.
The nature of assay [14]: inhibitors of fungal efflux pumps CDR1, CDR2, MDR1, pilot screen, validation compound set, multiplex, phenotypic (AID 588506;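 active = efflux inhibition above 0.42, the validation set average plus 4 SD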;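 note: Nile Red retained in cells so higher fluorescence means more efflux inhibition; 0 = negative control wells and 1 = enniatin B 25 µM full block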). The following applies: S. cerevisiae pump-expressing triplex, Nile Red efflux flow cytometry; at 10 µM; stronger effect = higher value; the pumps come from Candida albicans.
Assay [15] has as its target ATP-binding cassette sub-family B member 6 (Homo sapiens) (UniProt Q9NP58). The assay can be described thus: ABCB6 transporter inhibitors, pilot screen, K562-ABCB6 cells, flow cytometry, validation set (AID 588550;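 active = inhibition above the screen-wide mean plus 3 SD, about 51%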;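 note: 0% = DMSO wells and 100% = benzethonium chloride 70 µM positive control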). The following applies: K562-ABCB6 porphyrin accumulation, 1 h, at 10 µM, stronger effect = higher value.
Assay [16] in a line: promoters of myeloid differentiation in arrested cells, primary screen, cell-based, GFP/MAC1 double positive, flow cytometry, validation set (AID 588685;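 active = differentiation response of at least 50%, scaled between solvent and reference control, from cells with both markers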;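 note: compound exposure lasts four days before antibody staining and flow analysis; 0% = DMSO wells and 100% = 5 µM fulvestrant positive control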). The following applies: ER-HoxA9 marrow cells, stronger effect = higher value, normalized: vehicle 0, fulvestrant 100.

The inhibition is the change of the read-out against control, counted positive when it falls.

Results filed as inconclusive are left out. Active and inactive are the calls of the source.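 Rule for the calls, unless noted: active = inhibition above 50%, about 3 SD of the validation set; inactive = the rest.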

Beta-adrenergic receptor kinase 1 (Homo sapiens), sequence (P25098 whole entry, looked up): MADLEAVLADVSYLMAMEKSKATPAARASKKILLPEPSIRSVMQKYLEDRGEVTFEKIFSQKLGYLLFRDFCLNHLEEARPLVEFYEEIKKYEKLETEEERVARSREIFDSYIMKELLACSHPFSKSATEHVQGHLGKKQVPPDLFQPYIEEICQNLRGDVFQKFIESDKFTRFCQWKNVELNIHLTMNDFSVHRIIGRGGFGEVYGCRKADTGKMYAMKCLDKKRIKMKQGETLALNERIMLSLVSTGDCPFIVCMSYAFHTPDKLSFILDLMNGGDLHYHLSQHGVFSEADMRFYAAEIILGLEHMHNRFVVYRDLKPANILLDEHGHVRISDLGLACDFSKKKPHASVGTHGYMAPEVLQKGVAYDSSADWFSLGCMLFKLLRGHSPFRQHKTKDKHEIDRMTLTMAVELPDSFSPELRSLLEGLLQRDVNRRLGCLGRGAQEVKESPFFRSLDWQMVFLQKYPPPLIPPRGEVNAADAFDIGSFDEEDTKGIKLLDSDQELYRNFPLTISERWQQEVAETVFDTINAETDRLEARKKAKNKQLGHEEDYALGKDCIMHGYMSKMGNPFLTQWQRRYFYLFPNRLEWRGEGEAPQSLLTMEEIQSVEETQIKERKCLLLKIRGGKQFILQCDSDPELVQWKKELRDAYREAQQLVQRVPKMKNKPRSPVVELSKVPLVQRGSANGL
AP-2 complex subunit beta (Homo sapiens), sequence (P63010 whole entry, looked up, the tested form may be a part, one chain of several): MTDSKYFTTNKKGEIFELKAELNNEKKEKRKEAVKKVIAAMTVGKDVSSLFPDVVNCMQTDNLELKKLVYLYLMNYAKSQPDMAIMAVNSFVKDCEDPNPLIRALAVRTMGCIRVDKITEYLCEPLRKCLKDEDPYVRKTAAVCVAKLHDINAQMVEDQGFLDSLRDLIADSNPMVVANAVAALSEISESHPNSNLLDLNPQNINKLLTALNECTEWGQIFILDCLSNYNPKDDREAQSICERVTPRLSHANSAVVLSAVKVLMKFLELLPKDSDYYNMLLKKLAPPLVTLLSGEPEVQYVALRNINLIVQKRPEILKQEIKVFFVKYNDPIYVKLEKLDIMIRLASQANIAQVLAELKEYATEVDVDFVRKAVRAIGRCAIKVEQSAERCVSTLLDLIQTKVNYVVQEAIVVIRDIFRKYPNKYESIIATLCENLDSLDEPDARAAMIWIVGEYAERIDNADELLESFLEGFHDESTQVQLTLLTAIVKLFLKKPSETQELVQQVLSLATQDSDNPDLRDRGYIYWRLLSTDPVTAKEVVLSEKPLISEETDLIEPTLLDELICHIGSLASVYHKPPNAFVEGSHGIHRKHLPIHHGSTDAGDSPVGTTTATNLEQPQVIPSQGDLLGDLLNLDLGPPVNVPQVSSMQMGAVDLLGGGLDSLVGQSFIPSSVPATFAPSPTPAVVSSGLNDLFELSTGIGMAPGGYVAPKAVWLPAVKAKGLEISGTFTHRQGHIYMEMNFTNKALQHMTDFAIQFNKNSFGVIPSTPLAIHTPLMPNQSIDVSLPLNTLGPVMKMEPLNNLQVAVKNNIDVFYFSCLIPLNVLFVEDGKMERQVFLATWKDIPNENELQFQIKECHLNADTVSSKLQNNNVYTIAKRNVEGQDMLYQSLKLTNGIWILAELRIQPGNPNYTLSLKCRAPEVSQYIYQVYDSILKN
Integrin beta-1 (Homo sapiens) + Integrin alpha-4 (Homo sapiens), sequence (P05556 whole entry, looked up): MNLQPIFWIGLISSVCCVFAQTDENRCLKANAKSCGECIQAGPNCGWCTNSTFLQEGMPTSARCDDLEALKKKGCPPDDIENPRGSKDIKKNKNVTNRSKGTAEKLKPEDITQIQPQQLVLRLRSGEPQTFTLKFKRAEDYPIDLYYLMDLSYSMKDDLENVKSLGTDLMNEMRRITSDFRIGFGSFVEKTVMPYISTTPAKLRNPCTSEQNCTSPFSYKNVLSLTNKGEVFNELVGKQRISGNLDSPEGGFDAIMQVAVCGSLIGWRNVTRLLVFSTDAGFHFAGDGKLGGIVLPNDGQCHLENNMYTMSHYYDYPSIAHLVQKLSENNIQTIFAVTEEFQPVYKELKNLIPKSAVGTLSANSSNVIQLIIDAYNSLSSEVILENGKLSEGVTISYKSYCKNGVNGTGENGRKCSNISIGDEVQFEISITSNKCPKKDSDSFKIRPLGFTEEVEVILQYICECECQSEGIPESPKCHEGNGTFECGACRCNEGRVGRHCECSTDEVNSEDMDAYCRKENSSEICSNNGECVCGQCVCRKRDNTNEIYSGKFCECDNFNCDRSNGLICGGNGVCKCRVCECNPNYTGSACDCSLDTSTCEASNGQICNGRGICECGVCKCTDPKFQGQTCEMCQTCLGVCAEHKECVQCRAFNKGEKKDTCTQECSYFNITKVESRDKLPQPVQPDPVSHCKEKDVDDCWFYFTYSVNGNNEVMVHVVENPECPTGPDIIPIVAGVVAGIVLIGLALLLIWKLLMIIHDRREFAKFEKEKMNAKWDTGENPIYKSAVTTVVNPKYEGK
Integrin beta-1 (Homo sapiens) + Integrin alpha-4 (Homo sapiens), sequence (P13612 whole entry, looked up): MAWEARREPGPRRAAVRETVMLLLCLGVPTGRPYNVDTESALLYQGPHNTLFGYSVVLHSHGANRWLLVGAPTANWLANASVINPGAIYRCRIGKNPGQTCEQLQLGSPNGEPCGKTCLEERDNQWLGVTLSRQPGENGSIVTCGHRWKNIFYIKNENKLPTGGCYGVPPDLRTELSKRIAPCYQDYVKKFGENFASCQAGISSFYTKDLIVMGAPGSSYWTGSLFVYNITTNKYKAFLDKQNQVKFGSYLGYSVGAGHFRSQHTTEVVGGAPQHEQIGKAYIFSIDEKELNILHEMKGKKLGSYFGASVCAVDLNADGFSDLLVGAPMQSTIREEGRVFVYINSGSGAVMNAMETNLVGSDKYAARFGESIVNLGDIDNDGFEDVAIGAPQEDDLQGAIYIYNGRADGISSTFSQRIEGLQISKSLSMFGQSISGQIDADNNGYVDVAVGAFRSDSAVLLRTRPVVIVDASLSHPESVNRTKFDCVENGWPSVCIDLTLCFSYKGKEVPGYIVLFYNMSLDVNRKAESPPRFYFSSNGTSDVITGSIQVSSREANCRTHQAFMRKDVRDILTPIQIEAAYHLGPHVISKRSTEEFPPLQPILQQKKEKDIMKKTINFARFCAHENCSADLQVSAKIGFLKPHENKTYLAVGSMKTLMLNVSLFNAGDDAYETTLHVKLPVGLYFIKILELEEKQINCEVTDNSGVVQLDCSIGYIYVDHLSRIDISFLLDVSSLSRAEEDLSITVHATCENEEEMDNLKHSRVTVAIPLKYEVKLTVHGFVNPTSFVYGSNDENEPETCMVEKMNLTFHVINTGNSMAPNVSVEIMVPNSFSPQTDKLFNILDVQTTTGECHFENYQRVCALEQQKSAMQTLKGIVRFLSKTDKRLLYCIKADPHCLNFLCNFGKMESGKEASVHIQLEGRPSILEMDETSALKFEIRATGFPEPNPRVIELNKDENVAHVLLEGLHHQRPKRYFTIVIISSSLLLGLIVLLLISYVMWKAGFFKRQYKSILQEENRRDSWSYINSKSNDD
ATP-binding cassette sub-family B member 6 (Homo sapiens), sequence (Q9NP58 whole entry, looked up): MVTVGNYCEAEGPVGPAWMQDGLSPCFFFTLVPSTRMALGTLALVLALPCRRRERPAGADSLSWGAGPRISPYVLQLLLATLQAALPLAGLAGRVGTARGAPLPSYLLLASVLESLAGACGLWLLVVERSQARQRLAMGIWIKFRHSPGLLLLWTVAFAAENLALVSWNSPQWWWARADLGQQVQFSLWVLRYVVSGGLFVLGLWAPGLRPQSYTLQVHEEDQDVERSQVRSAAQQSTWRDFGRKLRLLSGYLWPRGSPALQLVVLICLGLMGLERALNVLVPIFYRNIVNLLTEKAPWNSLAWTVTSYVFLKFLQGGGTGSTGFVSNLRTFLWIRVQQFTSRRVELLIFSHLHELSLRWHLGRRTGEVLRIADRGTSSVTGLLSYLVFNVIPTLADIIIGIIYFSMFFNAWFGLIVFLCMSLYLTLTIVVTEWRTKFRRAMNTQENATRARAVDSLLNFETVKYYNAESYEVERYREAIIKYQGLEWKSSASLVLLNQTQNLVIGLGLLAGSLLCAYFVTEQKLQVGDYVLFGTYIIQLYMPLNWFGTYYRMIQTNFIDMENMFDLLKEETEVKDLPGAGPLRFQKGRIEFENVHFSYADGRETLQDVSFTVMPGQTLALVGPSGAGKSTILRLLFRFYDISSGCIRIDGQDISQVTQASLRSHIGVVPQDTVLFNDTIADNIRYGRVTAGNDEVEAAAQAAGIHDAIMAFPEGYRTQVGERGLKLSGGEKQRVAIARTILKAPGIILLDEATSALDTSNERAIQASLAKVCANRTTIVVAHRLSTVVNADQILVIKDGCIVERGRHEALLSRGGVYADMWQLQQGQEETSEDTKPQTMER
Beta-2 adrenergic receptor (Homo sapiens), sequence (P07550 whole entry, looked up): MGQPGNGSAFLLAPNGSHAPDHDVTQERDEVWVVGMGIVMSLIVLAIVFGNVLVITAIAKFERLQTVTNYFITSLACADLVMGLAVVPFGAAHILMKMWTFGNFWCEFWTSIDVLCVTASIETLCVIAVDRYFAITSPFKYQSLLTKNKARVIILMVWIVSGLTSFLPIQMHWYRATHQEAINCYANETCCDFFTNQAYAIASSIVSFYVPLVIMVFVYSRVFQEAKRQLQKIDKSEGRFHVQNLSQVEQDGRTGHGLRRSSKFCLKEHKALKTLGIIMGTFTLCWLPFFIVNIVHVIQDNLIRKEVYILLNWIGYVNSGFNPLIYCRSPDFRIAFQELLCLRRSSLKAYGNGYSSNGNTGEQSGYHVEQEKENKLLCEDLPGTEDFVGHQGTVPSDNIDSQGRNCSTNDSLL

With `Cc1[nH]c2ccccc2c1C(=O)C(=O)NCc1ccco1`, in assay [1], the percent of DMSO control GFP was 103% (inactive). The GFP response vs DMSO in assay [2] is 104% (inactive); in [4], 112% (inactive). For the same compound, the percent response of DMSO control in assay [3] is 101% (inactive). In addition, in assay [5], the GFP response, % of DMSO is 113% (inactive). Further, the double positive events in assay [6] was 62%. Besides, in assay [6], the vesicle binding response is 151% (inactive). The inhibition in assay [7] is -14.7% (inactive); in assay [11] it was 5.02% (inactive); in assay [15], 4% (inactive). In addition, the superoxide response (% of plate) in assay [8] is 97.1% (inactive). In assay [9], the aptamer binding inhibition is 8% (inactive). The response in assay [10] was -22.4% (inactive); in assay [12], -4.14% (inactive). Also, the binding (% of control) in assay [13] is 106% (inactive). Moreover, the efflux inhibition (fraction of control) in [14] is -0.04 (inactive). Moreover, the differentiation response in [16] is -4% (inactive).

Turning to `CCOc1ccc2nc(NC(=O)NC3CCCCC3)sc2c1`, the percent of DMSO control GFP in [1] is 104% (inactive). Besides, the results for the GFP response vs DMSO in [2] and in assay [4] were 105% (inactive) and 107% (inactive), respectively. Moreover, the percent response of DMSO control in assay [3] is 98.6% (inactive). Besides, the GFP response, % of DMSO in [5] was 107% (inactive). The double positive events in assay [6] came to 64.2%. Further, the vesicle binding response in assay [6] is 215% (inactive). Also, the results for the inhibition in assay [7], in [11] and in assay [15] were -1.09% (inactive), 42.2% (inactive) and -4% (inactive), respectively. Also, the superoxide response (% of plate) in assay [8] was 89.5% (inactive). Also, in assay [9], the aptamer binding inhibition was 4% (inactive). Besides, the response in [10] is 3.3% (inactive); in assay [12], -7.78% (inactive). Besides, the binding (% of control) in [13] was 93.8% (inactive). Also, the efflux inhibition (fraction of control) in assay [14] was 0.8 (active). The differentiation response in assay [16] is -3.11% (inactive).

With `O=C(NCCc1ccccc1)C1CCN(C2CCN(Cc3ccco3)CC2)CC1`, the percent of DMSO control GFP in assay [1] is 98.6% (inactive). The figures for the GFP response vs DMSO in [2] and in [4] were 105% (inactive) and 118% (inactive), respectively. In addition, the percent response of DMSO control in [3] was 101% (inactive). Further, in [5], the GFP response, % of DMSO was 120% (inactive). Further, the double positive events in [6] stood at 58.9%. In addition, the vesicle binding response in [6] is 159% (inactive). Further, the results for the inhibition in [7], in assay [11] and in assay [15] were -9.63% (inactive), -2.11% (inactive) and 6% (inactive), respectively. Besides, in [8], the superoxide response (% of plate) is 92.6% (inactive). In addition, the aptamer binding inhibition in assay [9] is -13% (inactive). Also, the response is -41.8% (inactive) in assay [10] and -0.87% (inactive) in assay [12]. For the same compound, the binding (% of control) in assay [13] was 126% (inactive). Besides, the efflux inhibition (fraction of control) in assay [14] is -0.04 (inactive). The differentiation response in assay [16] is -5.97% (inactive).

Take `COC(=O)c1cc(COc2ccc3ccc(=O)oc3c2)c(C)o1`: the percent of DMSO control GFP in assay [1] is 105% (inactive). Further, the GFP response vs DMSO in assay [2] is 104% (inactive); in assay [4] it was 109% (inactive). Besides, in assay [3], the percent response of DMSO control is 101% (inactive). Also, the GFP response, % of DMSO in [5] was 92.4% (inactive). In addition, the double positive events in assay [6] stood at 59.9%. The vesicle binding response in assay [6] is 120% (inactive). The inhibition was -15.8% (inactive) in [7], -2.54% (inactive) in assay [11] and 12% (inactive) in assay [15]. Also, the superoxide response (% of plate) in assay [8] is 108% (inactive). Moreover, in assay [9], the aptamer binding inhibition was 1% (inactive). The response is 7.33% (inactive) in [10] and -7.29% (inactive) in assay [12]. The binding (% of control) in assay [13] was 102% (inactive). The efflux inhibition (fraction of control) in assay [14] is 0.29 (inactive). Moreover, the differentiation response in [16] was -7.5% (inactive).

Regarding `COC(=O)C1[C@H]2C(=O)N(Cc3cccs3)C[C@]23C=C[C@H]1O3` (stereo not given in full), in [1], the percent of DMSO control GFP was 105% (inactive). The GFP response vs DMSO in assay [2] is 90.9% (inactive); in assay [4], 80.2% (inactive). For the same compound, in [3], the percent response of DMSO control was 105% (inactive). The GFP response, % of DMSO in assay [5] was 99.5% (inactive). For the same compound, in assay [6], the double positive events was 58.4%. Also, the vesicle binding response in assay [6] is 194% (inactive). Moreover, the results for the inhibition in assay [7], in [11] and in [15] were 28.6% (inactive), -9.57% (inactive) and 6% (inactive), respectively. Moreover, the superoxide response (% of plate) in assay [8] was 98.1% (inactive). Besides, the aptamer binding inhibition in assay [9] is 2% (inactive). The values for the response in assay [10] and in [12] were -4.45% (inactive) and 2.19% (inactive), respectively. Moreover, the binding (% of control) in assay [13] was 95% (inactive). Further, in [14], the efflux inhibition (fraction of control) is 0.3 (inactive). Besides, the differentiation response in assay [16] was 14.9% (inactive).
